From PubChem BioAssay AID588742 (Southern Research Specialized Biocontainment Screening …, 2011)
Screen size: about 1,800 compounds; about 410 (23%) were called active. How the calls were made is not given here. Only a sample is shown. Measured potencies and affinities stand elsewhere.

Assay: viability of Vero cells under compound – cytotoxicity control for flavivirus capping enzyme inhibitors (AID 588742)
Conditions: cytotoxicity counter-screen; series mostly up to 40 µM
In the case of `Cc1c(Cl)cccc1NC(CC(=O)c1ccccc1)C(=O)O` (stereo not given), the outcome is reported as “inactive”.
For `O=C(CC(Nc1ccc(Cl)cc1Cl)C(=O)O)c1ccccc1` (stereo not given), the outcome was “inactive”.
With `O=C(NNc1ccc(O)cc1)c1ccc(Br)cc1` the outcome was “inactive”.
With `Cc1cccc(NC(=O)CSc2nnc(-c3ccco3)c(-c3ccco3)n2)c1C` the outcome was “inactive”.
For `Cc1ccc(O)c(NC2=C(Cl)C(=O)N(Cc3ccccc3)C2=O)c1`, the outcome was “inactive”.
For `O=C1/C(=C2\C(=O)N(Cc3ccc(F)cc3)c3ccccc32)SC(=S)N1CCS(=O)(=O)O`, the outcome was “inactive”.
In the case of `Cc1ccc(S(=O)(=O)N2[C@@H](c3cccc(Cl)c3)C(C(=O)O)=CC[C@H]2c2ccc(C(C)C)cc2)cc1`, the outcome is reported as “inactive”.
With `O=C(CSc1nc(O)c(Cc2ccccc2)c(=O)[nH]1)Nc1nnc(SCc2ccccc2)s1` the outcome was “inactive”.
In the case of `Oc1cc(CNC2CCCCC2)c(O)cc1CNC1CCCCC1`, the outcome is reported as “inactive”.
With `CC(C)C[C@H](N)c1nnc(SCC(=O)Nc2ccc(Br)cc2)o1` the outcome was “inactive”.
In the case of `Cc1ccc(S(=O)(=O)Cc2ccc(C(=O)N3CCC(C(N)=O)CC3)o2)cc1`, the outcome is reported as “inactive”.
With `CC(C)c1cc2c(c(O)c1O)[C@@]13CCCC(C)(C)C1CC2OC3=O` (stereo not given in full) the outcome was “inactive”.
In the case of `Cc1ccc(-c2csc(NS(=O)(=O)c3cccc(F)c3)n2)o1`, the outcome is reported as “inactive”.
For `CCc1c(C)sc(NC(=O)OC)c1C(=O)N1CCCCC1`, the outcome was “inactive”.
With `O=C(O)c1ccccc1C(=O)c1ccc(Sc2ccc(Cl)cc2)c([N+](=O)[O-])c1` the outcome was “inactive”.
With `Cc1sc(NC(=O)c2ccco2)c(C(c2ccncc2)N2CCOCC2)c1C` (stereo not given) the outcome was “inactive”.
With `CC1(C)CC(=O)C(C(c2ccco2)C2C(=O)CC(C)(C)CC2=O)C(=O)C1` the outcome was “inactive”.
With `Cc1noc(NS(=O)(=O)c2ccc(NC(=O)c3ccccc3NS(=O)(=O)c3ccc(F)cc3)cc2)c1C` the outcome was “inactive”.
For `C/C(=N/Nc1ccc(C(=O)O)cc1)c1ccc(O)c(O)c1O`, the outcome was “inactive”.
For `CCS(=O)(=O)c1nc(S(=O)(=O)c2ccc(C)cc2)c(N2CCOCC2)s1`, the outcome was “inactive”.
For `O=C(O)c1ccc(/C=N/Nc2ccc(S(=O)(=O)N3CCCC3)cc2[N+](=O)[O-])cc1`, the outcome was “inactive”.
With `O=C1ON=C(c2ccccc2)/C1=C/c1ccc(-c2ccccc2[N+](=O)[O-])o1` the outcome was “inactive”.
With `O=[N+]([O-])c1cc2c(cc1C=Nc1ccccc1)OCO2` the outcome was “inactive”.
With `Cc1ccc2nsnc2c1S(=O)(=O)N(CCO)Cc1cc2cc3c(cc2[nH]c1=O)OCCO3` the outcome was “inactive”.
With `COc1cccc(/C=C2/C(=O)NN(c3ccc(F)cc3)C2=O)c1` the outcome was “inactive”.
For `CCC(C)NC(=O)Cc1ccc(-c2ccccc2)cc1` (stereo not given), the outcome was “inactive”.
For `CC1=NN(c2nc(-c3ccc(Cl)cc3)cs2)C(=O)C1`, the outcome was “inactive”.
For `CCCC(=Nc1ccc(N)cc1)C1=C(O)C(C(=O)OC)C(C)(C)CC1=O` (stereo not given), the outcome was “inactive”.
For `O=C1C(O)=C(O)C(=O)c2ccccc21`, the outcome was “inactive”.
With `COC(=O)c1ccc(-c2ccc(C(c3c(C)[nH][nH]c3=O)c3c(C)[nH][nH]c3=O)o2)cc1` the outcome was “inactive”.
In the case of `O=C(Nc1cccc(Oc2ccc(C(=O)O)c(C(=O)O)c2)c1)c1ccc(-c2ccccc2)cc1`, the outcome is reported as “inactive”.
With `CC1CCC(C(C)C)C2=C1C(C#N)(C#N)C(C#N)(C#N)C(c1ccccc1)N2` (stereo not given) the outcome was “inactive”.
In the case of `Cc1ccc(-c2nn(-c3ccccc3)cc2/C=C2\SC(=S)N(CC(=O)O)C2=O)cc1`, the outcome is reported as “inactive”.
With `CC1(C)CC(=O)C(=Cc2cn(CCC#N)nc2-c2ccc(Cl)cc2)C(=O)C1` the outcome was “inactive”.
In the case of `O=C(Nc1ccc(Cl)cc1)C1c2cccc[n+]2CC(=O)N1Cc1ccc2c(c1)OCO2` (stereo not given), the outcome is reported as “inactive”.
For `CCOc1cc(Br)cc(C(c2c(C(=O)O)[nH]c3ccccc23)c2c(C(=O)O)[nH]c3ccccc23)c1O`, the outcome was “inactive”.
With `Cc1nn(-c2ccccc2)c2c1C(c1cccs1)C(C#N)=C(N)O2` (stereo not given) the outcome was “inactive”.
In the case of `Cc1ccc(CCNC(=O)C2CCN(S(=O)(=O)N3CCCCC3)CC2)cc1`, the outcome is reported as “inactive”.
For `O=[N+]([O-])c1ccccc1-c1ccc(C(=S)N2CCCCC2)o1`, the outcome was “inactive”.
In the case of `O=[N+]([O-])c1ccccc1-c1ccc(C(=S)N2CCCC2)o1`, the outcome is reported as “inactive”.
For `O=C1NN(c2ccccc2)C(=O)/C1=C/c1ccc(-c2ccc(Cl)c(C(=O)O)c2)o1`, the outcome was “inactive”.
In the case of `O=C(O)c1ccc(Cn2cc(/C=C\[N+](=O)[O-])c3ccccc32)o1`, the outcome is reported as “inactive”.
For `COc1cc(-c2cccs2)cc(=O)c2c(C)oc(C)c12`, the outcome was “inactive”.
With `CCOc1ccc(/C=C2\SC(=S)N(CCC(=O)Nc3ccccc3C(=O)O)C2=O)cc1` the outcome was “inactive”.
For `COc1ccc(C(=O)Nc2cc(C(=O)c3ccccc3)c(C)oc2=O)cc1`, the outcome was “inactive”.
In the case of `Cc1ccc(C(=O)c2coc3c2C(=O)C(=O)c2ccccc2-3)cc1`, the outcome is reported as “inactive”.
In the case of `Cc1oc(=O)c(NC(=O)c2ccccc2)cc1C(=O)c1ccccc1`, the outcome is reported as “inactive”.
With `O=C(COc1cccc2ccccc12)Nc1cc(Cl)ccc1C(=O)O` the outcome was “inactive”.
In the case of `O=C1Nc2ccc(F)cc2C12Nc1ccccc1-c1nnc(SCc3ccccc3F)nc1O2` (stereo not given), the outcome is reported as “inactive”.
For `CC1=NOC(=O)/C1=C\c1ccc(-c2ccc(Br)cc2C(=O)O)o1`, the outcome was “inactive”.
In the case of `CCOC(=O)c1c(-c2ccc(C)c(C)c2)csc1NC(=O)C1CC=CCC1C(=O)O` (stereo not given), the outcome is reported as “inactive”.
With `COC(=O)COc1ccc(C2Nc3c(Cl)ccc(C(=O)O)c3C3C=CCC32)cc1` (stereo not given) the outcome was “inactive”.
For `N#C/C(=C(/O)CSc1ccccc1C(=O)O)c1nc2ccccc2s1`, the outcome was “inactive”.
For `COc1ccc(CC(=O)NCc2ccc3c(c2)cc(C)n3C)cc1`, the outcome was “inactive”.
In the case of `CC1=NN(c2nc(-c3ccc(F)cc3)cs2)C(=O)C1`, the outcome is reported as “inactive”.
In the case of `CCC(C(=O)O)N1C(=O)/C(=C/C(C)=C/c2ccccc2)SC1=S` (stereo not given), the outcome is reported as “inactive”.
For `CC(=O)Nc1ccc2nc(N)sc2c1`, the outcome was “inactive”.
With `COc1ccc(NCC(=O)N/N=C2\CCc3ccccc32)cc1` the outcome was “inactive”.
In the case of `CCOC(=O)c1c(N)sc(=S)c2c1CCC2`, the outcome is reported as “inactive”.
In the case of `CCOC(=O)c1c(N)sc2c1CCS(=O)(=O)C2`, the outcome is reported as “inactive”.
For `CCCCC1=CC2=C(c3ccco3)C(=O)C(C)(OC(=O)c3ccc(OC)cc3)C(=O)C2=CN1C1CC1` (stereo not given), the outcome was “inactive”.
For `CC1=NOC(=O)/C1=C/c1ccc2c(c1)OCO2`, the outcome was “inactive”.
For `CC(=O)c1ccc(NC(=O)CSc2nnc(-c3ccco3)c(-c3ccco3)n2)cc1`, the outcome was “inactive”.
In the case of `Nc1c(C(=O)O)sc2nc(-c3ccccc3)cc(-c3ccc(Cl)cc3)c12`, the outcome is reported as “inactive”.
In the case of `CCOC(=O)C1=C(O)/C(=C\c2ccc(CNC(=O)C(=O)Nc3ccccc3)o2)N=C1C`, the outcome is reported as “inactive”.
